The results in this text go back to ChEMBL document CHEMBL1961873, “Compounds: GSK PKIS; Assays: Nanosyn kinase panel” (2012).

Test [1] has as its target MAP/microtubule affinity-regulating kinase 3 (Homo sapiens) (UniProt P27448). The note with it: at 1 µM.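 Note: reported values are averaged percent inhibition of MARK3.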
Test [2] addresses T1, MAP/microtubule affinity-regulating kinase 4 (Homo sapiens) (UniProt Q96L34).
T1 sequence (whole entry): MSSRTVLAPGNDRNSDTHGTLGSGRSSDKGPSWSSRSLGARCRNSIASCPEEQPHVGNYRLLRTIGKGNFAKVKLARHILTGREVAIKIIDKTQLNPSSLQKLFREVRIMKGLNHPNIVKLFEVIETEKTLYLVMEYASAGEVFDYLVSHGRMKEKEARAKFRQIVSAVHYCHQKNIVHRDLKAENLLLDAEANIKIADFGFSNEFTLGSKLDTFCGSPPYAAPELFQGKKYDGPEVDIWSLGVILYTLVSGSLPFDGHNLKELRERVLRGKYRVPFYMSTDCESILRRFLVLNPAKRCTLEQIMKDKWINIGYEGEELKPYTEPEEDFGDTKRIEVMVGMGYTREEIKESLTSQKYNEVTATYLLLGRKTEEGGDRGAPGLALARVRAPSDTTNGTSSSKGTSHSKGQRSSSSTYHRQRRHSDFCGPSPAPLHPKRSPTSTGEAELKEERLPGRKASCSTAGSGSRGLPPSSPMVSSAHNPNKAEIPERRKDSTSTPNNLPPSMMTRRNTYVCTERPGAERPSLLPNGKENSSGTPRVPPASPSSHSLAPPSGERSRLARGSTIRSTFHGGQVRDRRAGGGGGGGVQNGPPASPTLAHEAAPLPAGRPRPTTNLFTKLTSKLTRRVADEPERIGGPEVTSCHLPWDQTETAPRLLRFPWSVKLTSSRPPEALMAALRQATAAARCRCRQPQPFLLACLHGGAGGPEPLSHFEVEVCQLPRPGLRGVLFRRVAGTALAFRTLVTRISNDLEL
The note with it: at 0.1 µM.

For test [3], the target named is T1, MAP/microtubule affinity-regulating kinase 4 (Homo sapiens). The note with it: at 1 µM.
The target in test [4] is Maternal embryonic leucine zipper kinase (Homo sapiens) (UniProt Q14680). The note with it: at 0.1 µM.
Test [5] shares this target. The note with it: at 1 µM.
For test [6], the target named is MAP kinase-interacting serine/threonine-protein kinase 1 (Homo sapiens) (UniProt Q9BUB5). Particulars: at 0.1 µM.
The target is the same in test [7]. The note with it: at 1 µM.
The target in test [8] is MAP kinase-interacting serine/threonine-protein kinase 2 (Homo sapiens) (UniProt Q9HBH9). The note with it: at 0.1 µM.
Test [9] has the same target. The note with it: at 1 µM.
The target in test [10] is Serine/threonine-protein kinase MARK2 (Homo sapiens) (UniProt Q7KZI7). Particulars: at 0.1 µM.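 Note: mean percent inhibition of PAR-1Balpha kinase activity, reported from the GSK PKIS screen.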
Sequence of Serine/threonine-protein kinase MARK2 (Homo sapiens) (Q7KZI7 whole entry): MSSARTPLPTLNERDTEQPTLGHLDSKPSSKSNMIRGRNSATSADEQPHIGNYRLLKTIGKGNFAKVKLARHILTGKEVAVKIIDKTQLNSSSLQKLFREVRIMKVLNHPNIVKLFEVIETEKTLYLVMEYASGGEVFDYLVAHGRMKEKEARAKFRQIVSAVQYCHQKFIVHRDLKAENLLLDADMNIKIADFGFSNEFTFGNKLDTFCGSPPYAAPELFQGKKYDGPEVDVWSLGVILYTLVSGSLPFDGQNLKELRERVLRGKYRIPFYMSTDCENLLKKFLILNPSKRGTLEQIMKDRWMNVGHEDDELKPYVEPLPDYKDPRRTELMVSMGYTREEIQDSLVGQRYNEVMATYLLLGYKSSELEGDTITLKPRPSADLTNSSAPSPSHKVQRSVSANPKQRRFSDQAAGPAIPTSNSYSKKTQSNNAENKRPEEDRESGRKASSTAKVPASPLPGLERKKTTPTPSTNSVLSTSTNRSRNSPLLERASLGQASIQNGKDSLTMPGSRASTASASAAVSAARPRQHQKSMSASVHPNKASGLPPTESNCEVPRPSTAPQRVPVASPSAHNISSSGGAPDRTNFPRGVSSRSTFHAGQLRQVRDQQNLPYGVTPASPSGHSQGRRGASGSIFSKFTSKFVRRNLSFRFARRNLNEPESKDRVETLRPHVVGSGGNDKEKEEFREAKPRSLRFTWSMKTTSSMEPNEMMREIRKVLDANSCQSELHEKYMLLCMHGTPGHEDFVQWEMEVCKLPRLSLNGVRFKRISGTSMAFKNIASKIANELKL

Sequence of MAP/microtubule affinity-regulating kinase 3 (Homo sapiens) (P27448 whole entry, looked up): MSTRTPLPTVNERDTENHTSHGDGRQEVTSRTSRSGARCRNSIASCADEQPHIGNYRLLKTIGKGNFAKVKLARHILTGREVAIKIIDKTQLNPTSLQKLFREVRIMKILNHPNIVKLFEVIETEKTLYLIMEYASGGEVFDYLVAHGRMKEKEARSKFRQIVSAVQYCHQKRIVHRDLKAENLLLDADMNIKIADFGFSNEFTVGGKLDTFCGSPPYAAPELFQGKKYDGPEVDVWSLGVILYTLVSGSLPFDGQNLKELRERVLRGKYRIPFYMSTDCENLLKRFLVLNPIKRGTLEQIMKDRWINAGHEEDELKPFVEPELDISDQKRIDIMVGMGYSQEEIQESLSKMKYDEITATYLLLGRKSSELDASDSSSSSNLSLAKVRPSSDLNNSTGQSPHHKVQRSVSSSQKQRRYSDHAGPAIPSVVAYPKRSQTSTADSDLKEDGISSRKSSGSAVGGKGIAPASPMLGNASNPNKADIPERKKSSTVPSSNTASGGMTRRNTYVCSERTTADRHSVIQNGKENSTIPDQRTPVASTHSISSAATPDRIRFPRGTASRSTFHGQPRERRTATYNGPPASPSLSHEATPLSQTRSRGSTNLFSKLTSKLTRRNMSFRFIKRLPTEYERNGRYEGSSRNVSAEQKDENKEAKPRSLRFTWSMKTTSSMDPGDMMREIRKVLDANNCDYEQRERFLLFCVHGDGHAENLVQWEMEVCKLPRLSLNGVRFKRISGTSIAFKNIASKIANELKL
Sequence of MAP kinase-interacting serine/threonine-protein kinase 2 (Homo sapiens) (Q9HBH9 whole entry, looked up): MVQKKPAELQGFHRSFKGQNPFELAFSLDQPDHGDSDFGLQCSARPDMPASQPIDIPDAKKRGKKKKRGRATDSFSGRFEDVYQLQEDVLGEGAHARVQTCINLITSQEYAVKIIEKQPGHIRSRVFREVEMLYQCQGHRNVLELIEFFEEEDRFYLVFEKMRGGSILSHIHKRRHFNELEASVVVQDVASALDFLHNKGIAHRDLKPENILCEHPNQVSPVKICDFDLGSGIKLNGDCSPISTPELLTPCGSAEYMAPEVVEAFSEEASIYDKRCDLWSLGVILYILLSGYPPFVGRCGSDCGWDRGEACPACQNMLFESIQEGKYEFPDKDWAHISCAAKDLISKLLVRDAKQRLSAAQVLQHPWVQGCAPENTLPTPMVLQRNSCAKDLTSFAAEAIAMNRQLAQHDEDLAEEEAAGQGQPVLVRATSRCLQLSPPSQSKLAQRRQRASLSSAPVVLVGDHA
Sequence of MAP kinase-interacting serine/threonine-protein kinase 1 (Homo sapiens) (Q9BUB5 whole entry, looked up): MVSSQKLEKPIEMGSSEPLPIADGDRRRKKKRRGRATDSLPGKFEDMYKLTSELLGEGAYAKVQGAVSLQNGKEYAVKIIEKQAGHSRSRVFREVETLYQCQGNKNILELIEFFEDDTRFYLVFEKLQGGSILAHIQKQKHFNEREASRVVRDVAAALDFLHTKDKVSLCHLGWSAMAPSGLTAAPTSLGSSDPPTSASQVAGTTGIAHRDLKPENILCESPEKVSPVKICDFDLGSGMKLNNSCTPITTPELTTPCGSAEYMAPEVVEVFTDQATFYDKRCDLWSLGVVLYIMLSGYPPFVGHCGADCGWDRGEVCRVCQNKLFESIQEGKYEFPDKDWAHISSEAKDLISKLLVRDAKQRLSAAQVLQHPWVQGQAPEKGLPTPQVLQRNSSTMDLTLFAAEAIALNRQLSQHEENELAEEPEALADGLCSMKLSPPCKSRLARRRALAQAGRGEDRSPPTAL
Sequence of Maternal embryonic leucine zipper kinase (Homo sapiens) (Q14680 whole entry, looked up): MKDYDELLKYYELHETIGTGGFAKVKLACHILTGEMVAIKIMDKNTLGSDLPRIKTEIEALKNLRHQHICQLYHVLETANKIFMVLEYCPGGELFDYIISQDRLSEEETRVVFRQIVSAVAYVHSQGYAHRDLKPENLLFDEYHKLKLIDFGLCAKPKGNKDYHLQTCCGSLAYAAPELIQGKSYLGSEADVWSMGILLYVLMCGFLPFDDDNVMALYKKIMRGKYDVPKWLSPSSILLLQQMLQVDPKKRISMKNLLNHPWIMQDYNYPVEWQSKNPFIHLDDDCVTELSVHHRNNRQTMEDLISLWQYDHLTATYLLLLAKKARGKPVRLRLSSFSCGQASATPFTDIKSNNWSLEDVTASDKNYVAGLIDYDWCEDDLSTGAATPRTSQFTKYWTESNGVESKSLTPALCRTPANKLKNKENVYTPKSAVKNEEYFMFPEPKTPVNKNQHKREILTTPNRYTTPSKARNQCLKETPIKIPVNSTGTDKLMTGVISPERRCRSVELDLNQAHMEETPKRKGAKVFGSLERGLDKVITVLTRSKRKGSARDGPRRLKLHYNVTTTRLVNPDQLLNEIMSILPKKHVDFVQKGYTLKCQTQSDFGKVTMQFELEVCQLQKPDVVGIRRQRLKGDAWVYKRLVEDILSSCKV

For orientation: inhibition means the drop in the measured response relative to a control, in per cent. With `COc1ccc2cc(-c3c(-c4ccncc4)nc(-c4ccc(S(C)(=O)=O)cc4C)n3C)ccc2c1`, the inhibition is 2.48% in [1]; 2.52% in test [2]; 1.32% in test [3]; 6.13% in [4]; 9.41% in [5]; 2.6% in test [6]. In addition, the inhibition in test [7] was determined as 6.69%; in [8] it was 1.75%; in test [9], 3.34%; in test [10] it was 0.73%.

On to `c1ccc(-c2n[nH]cc2-c2ccnc(-c3ccc(OCCN4CCOCC4)cc3)c2)nc1`, for which the inhibition was 5.45% in test [1]; 4.57% in [2]; 5.04% in test [3]; -1.03% in test [4]; 3.77% in [5]; 4.82% in [6]. Also, the inhibition was determined as 2.74% in [7], 3.62% in test [8], 2.02% in test [9] and 4.23% in test [10].

In the case of `COc1ccc2ncn(-c3cc(O[C@H](C)c4ccccc4Cl)c(C(N)=O)s3)c2c1`, the inhibition is 3.11% in [1]; 2.49% in test [2]; 2.42% in test [3]; 7.14% in test [4]; 6.08% in test [5]; 1.84% in [6]. The inhibition is 2.25% in [7], 0.29% in [8], 2.7% in [9] and -0.63% in test [10].

With `CN(C)CCOc1ccc(-c2cc(-c3ccc4c(c3)CCC4=NO)c(-c3ccncc3)o2)cc1`, the inhibition is -0.6% in test [1]; -0.26% in test [2]; 0.68% in [3]; -1.71% in test [4]; -1.71% in [5]; 1.14% in test [6]. In addition, the inhibition in test [7] is 5.12%; in test [8], 0.16%; in test [9] it was 2.71%; in test [10], -1.72%.

Turning to `Nc1nccc(-c2c(-c3ccc(F)cc3)ncn2C2CCC(O)CC2)n1` (stereo not given), the inhibition in test [1] is 0.22%; in [2] it was 0.43%; in test [3], 1.28%; in [4] it was -3.21%; in [5] it was 1.19%; in test [6], 0.34%. The inhibition in [7] stood at 0.48%; in test [8] it was 0.18%; in test [9], 0.46%; in test [10] it was 1.84%.

Take `COc1cc2ncn(-c3cc(OCCc4ccccc4)c(C(N)=O)s3)c2cc1OC`: the inhibition in test [1] came out at 1.74%; in test [2] it was 0.87%; in test [3] it was 0.86%; in [4] it was 3.07%; in test [5] it was 1.31%; in [6], 2%. Also, the inhibition is 6.3% in [7], 0.86% in test [8], 12.8% in test [9] and 1% in [10].

With `CCS(=O)(=O)c1ccc(OC)c(Nc2ncc(-c3cccc(-c4ccccc4F)c3)o2)c1`, the inhibition in test [1] came to 7.39%; in test [2], 1.24%; in test [3] it was 1.22%; in test [4], 1.52%; in test [5], 3.29%; in test [6], 1.34%. Moreover, the inhibition in test [7] was 4.69%; in [8] it was 0.34%; in test [9], 3.99%; in [10], -5.23%.

In the case of `Fc1ccc(-c2ncn(C3CCNCC3)c2-c2ccnc(Oc3ccc4c(c3)OCO4)n2)cc1`, the inhibition in [1] is 5.12%; in [2], 2.61%; in [3] it was 3.33%; in [4] it was 6.04%; in [5], 6.41%; in test [6] it was 4.52%. The inhibition was 7.62% in test [7], 1.84% in test [8], 6.88% in test [9] and 0.67% in test [10].

Turning to `CCc1cccc(CC)c1/C=C/c1cncc(C(=O)NC)c1`, the inhibition in test [1] was 0.43%; in [2], 0.15%; in [3], 1.03%; in test [4], 1.61%; in [5] it was 3.83%; in test [6] it was 1.04%. The inhibition in test [7] is 3.27%; in test [8] it was 0.49%; in test [9], 1.79%; in [10], -0.01%.

Regarding `c1ccc(Oc2ccc(Nc3ncc(-c4ccccc4)o3)cc2)cc1`, the inhibition in [1] is -0.43%; in test [2] it was -0.01%; in [3], 0.55%; in [4], 2.47%; in test [5], 2.86%; in [6], 1.08%. Besides, the inhibition was 4.15% in [7], 0.86% in test [8], 2.44% in test [9] and -0.89% in test [10].

In the case of `O=C(Nc1ccc(Oc2ccc3[nH]c(NC(=O)c4ccccc4)nc3c2)cc1)Nc1cc(C(F)(F)F)ccc1F`, the inhibition was 22.9% in test [1]; 0.56% in [2]; 3.1% in test [3]; 3.83% in test [4]; 2.36% in test [5]; 3.79% in [6]. Further, the inhibition was 21% in test [7], 2.44% in test [8], 22.1% in test [9] and -0.01% in test [10].

Regarding `Clc1ccc(CNc2nccc(-c3cnn4ncccc34)n2)cc1`, the inhibition in test [1] is 2.59%; in test [2], -0.78%; in test [3], -0.74%; in [4], -0.99%; in [5] it was 16.4%; in [6], 1.08%. The inhibition in test [7] is 6.48%; in [8], 1.92%; in test [9] it was 10.7%; in test [10] it was -0.61%.

As for `Fc1ccc(-c2nc3n(c2-c2ccncc2)CCS3)cc1`, the inhibition was -0.12% in [1]; 2.4% in test [2]; 3.63% in [3]; 4.86% in test [4]; 6.72% in test [5]; 1.57% in test [6]. Also, the inhibition in test [7] was 4.14%; in test [8], -2.37%; in [9], 0.35%; in test [10], 0.46%.

`COc1cc2ncn(-c3cc(OCc4ccccc4C(F)(F)F)c(C(C)=O)s3)c2cc1OC`: the inhibition in test [1] turned out to be 3.71%; in test [2], 3%; in test [3], 2.91%; in [4], 3.94%; in [5], 1.83%; in [6], 3.58%. The inhibition in test [7] is 5.46%; in test [8], 1.92%; in test [9], 4.93%; in test [10] it was -0.07%.
